Bioassay records as filed in PubChem.
Rtt109 Vps75 – blocks Candida albicans Rtt109/Vps75 acetyltransferase activity | Q5AAJ8 | purified Rtt109/Vps75, ThioGlo CoA-SH fluorescence, 4 h | inhibition, % at 34.9 µM | actives 0.16% (n = 330,000);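 active = inhibition of at least 50% in every replicate; inconclusive = best replicate reaches 50% inhibition but some replicates fall short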
Target sequence (Q5AAJ8 whole entry, looked up): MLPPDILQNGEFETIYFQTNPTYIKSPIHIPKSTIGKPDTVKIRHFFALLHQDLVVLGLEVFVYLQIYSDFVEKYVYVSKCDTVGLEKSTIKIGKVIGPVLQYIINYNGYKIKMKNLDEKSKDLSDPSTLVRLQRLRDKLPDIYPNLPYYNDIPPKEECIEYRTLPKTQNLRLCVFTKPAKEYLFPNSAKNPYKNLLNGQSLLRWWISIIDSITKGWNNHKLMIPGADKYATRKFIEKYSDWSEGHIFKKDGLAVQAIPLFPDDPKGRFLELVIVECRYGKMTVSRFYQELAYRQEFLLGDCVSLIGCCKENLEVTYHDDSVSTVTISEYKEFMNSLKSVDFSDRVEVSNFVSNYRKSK
Wnt act – Wnt/beta-catenin pathway activation; AID 743398; actives 1.2% (n = 300,000); activation, % at 9.35 µM; Wnt/beta-catenin reporter cell assay, activator, plate reader; in the data active = activation above about 30%, passing the limit was not always enough; inconclusive = no clear call, values can overlap the other calls
Statin myotox sup – protects C2C12 myotubes from simvastatin toxicity; rescue of ATP level, % at 7.49 µM; actives 0.78% (n = 330,000); ATP luminescence, 48 h; scaled: DMSO 0, geranylgeraniol control 100; AID 602340;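 active = mean ATP rescue above about 67%, or every replicate alone reaching that limit, limit read from the data, passing the limit was not always enough; inconclusive = no clear call, values can overlap the other calls; inactive = mean under the limit and some replicate under it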;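 note: myotubes were challenged with 10 µM simvastatin during compound exposure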
esBAF inh – SWI/SNF esBAF complex inhibition; mouse ES cells, Bmi1-luciferase knock-in reporter, 24 h; 100% = twice the neutral-well signal; reporter increase, % at 12.5 µM; actives 2% (n = 350,000); AID 602393; in the data active = activation above about 40%; inconclusive = no clear call, values can overlap the other calls;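 note: a rise in the Bmi1 reporter signal indicates esBAF inhibition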
MITF act – activators of MITF-driven TRPM1 promoter activity in SK-MEL-5 cells; activation, % at 12.5 µM; actives 0.75% (n = 300,000); AID 588334; SK-MEL-5 TRPM1-promoter luciferase, 24 h; % of positive control, neutral wells = 0;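 active = mean activation of at least 80% with every replicate also reaching 80%; inconclusive = mean reaches 80% but some replicate falls short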
Of the large screens only hits and unclear results are named; the others gave an inactive call. Shown are actives, neighbours in structure and some others; about 3.1% of the full set was active somewhere.

C[C@H](CO)N1C[C@H](C)[C@H](CN(C)C(=O)Nc2ccccc2F)Oc2cc(-c3ccc(C(=O)N(C)C)cc3)ccc2S1(=O)=O	none (no result: Rtt109 Vps75, Wnt act, MITF act)
CNC[C@H]1OCCCC[C@H](C)Oc2ccc(NC(=O)Nc3ccc4c(c3)OCO4)cc2C(=O)N([C@@H](C)CO)C[C@@H]1C	none (no result: Rtt109 Vps75, Wnt act, MITF act)
C[C@@H]1CN([C@@H](C)CO)C(=O)c2cccc(NC(=O)c3ccncc3)c2O[C@@H]1CN(C)C(=O)Nc1ccc(C(F)(F)F)cc1	none (no result: Rtt109 Vps75, Wnt act, MITF act)
Cc1cccc2c1-c1sc(C(=O)N3CCCCC3)cc1CO2	esBAF inh 68, MITF act 88
Cc1ccc(Nc2nc(N)nc(CSC(=S)N3CCOCC3)n2)c(C)c1	none (no result: Statin myotox sup, esBAF inh)
CCc1ccc(NC(=O)c2noc3c2CCc2ccccc2-3)cc1	Wnt act 33 (no result: MITF act)
COc1cc(C)ccc1OCC(=O)Nc1ccc2c(c1)OCO2	Wnt act 48.1
CCC(=O)Nc1nc2ccc3nc(C)sc3c2s1	esBAF inh 46.2
O=C(C[C@H]1CC[C@@H](NS(=O)(=O)c2ccccc2)[C@@H](CO)O1)NCc1ccccc1F	none (no result: Rtt109 Vps75, Wnt act, MITF act)
CO[C@@H]1CN(C)C(=O)c2cc(NC(=O)Nc3ccccc3)ccc2OC[C@@H](C)N(C(=O)CC2CC2)C[C@@H]1C	none (no result: Rtt109 Vps75, Wnt act, MITF act)
CCCCOc1ccc(CSc2n[nH]c(C)n2)cc1	MITF act 92.7 (no result: Wnt act)
CCOC(=O)c1sc(NC(=O)Nc2ccc(Cl)cc2)cc1C	none (no result: Statin myotox sup, esBAF inh)
Cc1ccnc(SCC(=O)N2CCCc3ccccc32)n1	none
O=C(C[C@@H]1CC[C@H](NC(=O)C2CC2)[C@@H](CO)O1)NCC1CC1	none (no result: Rtt109 Vps75, Wnt act, MITF act)
O=C(N/N=C/c1ccc(Br)cc1)c1ccc(Br)o1	Wnt act 56, MITF act 103 (no result: Statin myotox sup, esBAF inh)
COc1ccc(OCCCC(=O)Nc2cc([N+](=O)[O-])ccc2C)cc1	Statin myotox sup 73 (no result: Wnt act)
CC(C)C#Cc1cnc2c(c1)C(=O)N([C@@H](C)CO)C[C@@H](C)[C@@H](CN(C)Cc1ccccc1F)O2	none (no result: Rtt109 Vps75, Wnt act, MITF act)
COc1ccccc1Cc1c(-c2ccc(OC)c(OC)c2)nc2c3ccccc3ccn12	none (no result: Rtt109 Vps75, MITF act)
CC1CCC(=C(C#N)c2nc(-c3cc4ccccc4oc3=O)cs2)CC1 (configuration not stated)	MITF act 88 (no result: Wnt act)
COCCNC(=O)C[C@@H]1C[C@@H]2c3cc(NC(=O)c4cccnc4)ccc3O[C@@H]2[C@@H](CO)O1	none (no result: Rtt109 Vps75, Wnt act, MITF act)
N#Cc1ccc(CSc2ccccn2)c(Cl)c1	none (no result: MITF act)
COc1ccccc1N1CCN(C(=O)C(=O)N/N=C/c2cccc(O)c2)CC1	Statin myotox sup 96
C[C@H](CO)N1C[C@H](C)[C@H](CN(C)S(=O)(=O)c2ccc(Cl)cc2)OCCCC[C@H](C)Oc2ccc(NC(=O)NC3CCCCC3)cc2C1=O	none (no result: Rtt109 Vps75, Wnt act, Statin myotox sup, MITF act)
O=C(O)/C=C/c1cn(-c2ccccc2)nc1-c1ccccc1	Statin myotox sup 90
Cc1ccc2c(c1)COc1c3ccc(C(=O)N4CCCCC4)cc3nn1-2	MITF act inconclusive
O=C1CCCCC1Sc1nnc(Nc2ccccc2)s1 (configuration not stated)	esBAF inh 71
CC(C)(C)C(=O)Nc1ccc(C(=O)NCc2cccnc2)cc1	Statin myotox sup 114.2 (no result: Wnt act)
Cc1ccc(S(=O)(=O)N(C)C[C@H]2Oc3c(NC(=O)C4CCOCC4)cccc3C(=O)N([C@@H](C)CO)C[C@H]2C)cc1	none (no result: Rtt109 Vps75, Wnt act, MITF act)
COC(=O)C[C@@H]1CC[C@H]2[C@@H](COc3ccc(NS(C)(=O)=O)cc3C(=O)N2C)O1	none (no result: Rtt109 Vps75, Wnt act, MITF act)
Cc1ccc(C(=O)NCCn2cc(SCC(=O)N3CCOCC3)c3ccccc32)cc1	esBAF inh 53 (no result: MITF act)
Cn1c(C(=O)NCCc2c[nH]c3ccccc23)cc2sccc21	esBAF inh 74, MITF act 101
c1coc(CSc2ncnc3c2oc2ccccc23)c1	Wnt act 35, esBAF inh 56 (no result: MITF act)
Nc1nnc(SCc2ccc([N+](=O)[O-])cc2)s1	none (no result: Statin myotox sup, esBAF inh)
Fc1cccc(Cc2c(-c3ccco3)nc3c4ccccc4ccn23)c1	esBAF inh 72 (no result: Rtt109 Vps75, MITF act)
COC(=O)c1ccc2nc(-c3cccc(Cl)c3)c(Cc3ccsc3)n2c1	esBAF inh 55 (no result: Rtt109 Vps75, MITF act)
Cc1cc(C)c2nc(N3CCCC(C(=O)NCCN4CCOCC4)C3)sc2c1 (configuration not stated)	esBAF inh 67.5
CCc1ccc(C2=NN(S(C)(=O)=O)C(c3cccs3)C2)cc1 (configuration not stated)	Wnt act 44 (no result: Statin myotox sup, MITF act)
Cc1ccc(C(=O)COC(=O)c2cc(=O)[nH]c3ccccc23)cc1C	esBAF inh 88
OC[C@H]1[C@H](c2ccc(Br)cc2)[C@H]2CN(Cc3cncnc3)CCCCN21	none (no result: Rtt109 Vps75, Wnt act, MITF act)
Oc1ccc(-c2csc(Nc3ncccn3)n2)cc1	MITF act 95
Cc1cc(NC(=O)CCCn2nc([N+](=O)[O-])cc2C)no1	none
CNC(=S)Nc1ccc(OCc2ccccc2)cc1	esBAF inh 40.9
Cc1ccc(Nc2ncc3c(n2)CC(c2ccco2)CC3=O)c(C)c1 (configuration not stated)	esBAF inh 54
CCCN(C)C[C@@H]1Oc2cc(C#C[C@@H](C)O)ccc2S(=O)(=O)N([C@H](C)CO)C[C@@H]1C	none (no result: Rtt109 Vps75, Wnt act, MITF act)
CN(Cc1ccco1)c1ncnc2ccc(-c3ccc4c(c3)OCO4)cc12	none
Cn1ncc(N=Cc2ccccc2O)c1C(=O)Nc1ccccc1	Statin myotox sup 118
O=C(CCNS(=O)(=O)c1ccc(Br)cc1)NCc1ccc2c(c1)OCO2	Statin myotox sup 152 (no result: Wnt act)
CCc1ccccc1NC(=O)c1cnc2n(c1=O)CCS2	none
Cc1ccc(C(c2nc3ccccc3[nH]2)n2c(-c3ccccc3)nc3ccccc32)cc1 (configuration not stated)	esBAF inh 70 (no result: Rtt109 Vps75, MITF act)
COc1cc2c(cc1[N+](=O)[O-])-c1ccccc1C2	esBAF inh 42
CO[C@@H]1CN(C)C(=O)c2ccc(NC(=O)C3CCC3)cc2OC[C@H](C)N(C(=O)CN(C)C)C[C@@H]1C	none (no result: Rtt109 Vps75, Wnt act, MITF act)
COC(=O)N(C)c1nc2ccccc2s1	none (no result: Wnt act)
COc1ccc(CN(C)C[C@@H]2Oc3c(NS(=O)(=O)c4ccc(C)cc4)cccc3C(=O)N([C@@H](C)CO)C[C@@H]2C)cc1	none (no result: Rtt109 Vps75, Wnt act, MITF act)
CC(C)c1ccc(OCc2ccc(C(=O)O)o2)cc1	esBAF inh inconclusive (no result: Statin myotox sup)
C/C=C/c1cnc2c(c1)C(=O)N([C@@H](C)CO)C[C@H](C)[C@@H](CN(C)Cc1cncnc1)O2	none (no result: Rtt109 Vps75, Wnt act, MITF act)
COc1ccc(/C=C/C(=O)Oc2ccc(/C=N/NC(=O)COc3c(C)cccc3C)cc2)cc1	none (no result: Wnt act)
Cc1cccn2c(=O)c3cc(C(=O)N4CCCC(C)C4)sc3nc12 (configuration not stated)	none
CCc1ccc(NC(=O)c2cccnc2)cc1	Wnt act 53.1, esBAF inh 46.0
